This note sets out measurements from PubChem BioAssay (Tox21).

Inconclusive results are not listed. Entries that show only a call come without a potency. Calls of active or inactive are those of the source. Calls come from the whole dose curve; as a rule, active = well fitted curve in the direction sought with a large enough effect in the repeat runs; inconclusive = weak or mixed curves; inactive = no such curve, though single readings can be large; an effect the other way counts as inactive or inconclusive.

One assay in a line: A CellTox Green Cytotoxicity Assay to monitor cytotoxicity in HEK293 cells - 8 hour (AID 1224884). Note: nearly all actives have a fitted effect of over 35% in size. Particulars: CellTox Green fluorescence; series mostly up to 76.8 µM. The method, boiled down: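 Homogeneous no-lysis format: HEK293 cell suspension mixed with CellTox Green reagent, seeded, incubated 5 h at 37 C/5% CO2, then dosed by pintool with compound in DMSO.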
As to `CNC(=O)Oc1ccccc1C1OCCO1`, the Potency entry was “inactive”.

For the molecule `N#CC(Cl)(Cl)Cl`, the Potency result is “inactive”.

As for `Nc1cc2c3c(c1)C(c1ccccc1)=N[C@@H](NC(=O)c1cccnc1)C(=O)N3CC2`, the Potency entry was “inactive”.

As to `C#CCN1C(=O)COc2cc(F)c(N3C(=O)C4=C(CCCC4)C3=O)cc21`, the Potency entry is “inactive”.

For `CCCCOC(=O)[C@@H](C)Oc1ccc(Oc2ccc(C#N)cc2F)cc1`, the Potency result is “inactive”.

For `CCOC(=O)C1(c2ccccc2)CCN(CCc2ccc(N)cc2)CC1`, the Potency result is “inactive”.

On to `ClCC(Cl)(Cl)Cl`, for which the Potency entry is “inactive”.

As for `CC(Oc1ccc(Oc2ncc(C(F)(F)F)cc2Cl)cc1)C(=O)O` (centres undefined), the Potency result was “inactive”.

Turning to `Cc1ncsc1CCCl`, the Potency entry is “inactive”.

As for `CCN(Cc1ccc(Cl)nc1)/C(=C/[N+](=O)[O-])NC`, the Potency result was “inactive”.

As to `C[C@]12CC[C@H]3[C@@H](CC=C4C[C@@H](O)CC[C@@]43C)[C@@H]1CC[C@@H]2O`, the Potency entry is “inactive”.

Take `NC1=NC(=O)C(c2ccccc2)O1` (centres undefined): the Potency result is “inactive”.

Turning to `Cc1cccc(C#N)c1`, the Potency entry is “inactive”.

In the case of `Clc1ccccc1N1CCNCC1`, the Potency entry is “inactive”.

`COP(=S)(OC)Oc1c(Cl)cc(C)cc1Cl`: the Potency entry was “inactive”.

Take `CN1CCC(N(Cc2ccccc2)c2ccccc2)CC1`: the Potency entry is “inactive”.

As for `CC(C)CC#N`, the Potency entry is “inactive”.

Turning to `CN1C[C@@H](NS(=O)(=O)N(C)C)C[C@@H]2c3cccc4c3c(cn4C)C[C@H]21`, the Potency entry is “inactive”.

As for `CCN(CC)C(C)C(=O)c1ccccc1` (centres undefined), the Potency result was “inactive”.

Turning to `CNC(=O)Oc1cccc(C(C)C)c1`, the Potency result is “inactive”.

As to `CC(=O)CCc1ccc2c(c1)OCO2`, the Potency entry is “inactive”.

In the case of `O=NN1CCN(N=O)CC1`, the Potency entry is “inactive”.

In the case of `C=C(C)[C@@H]1CC=C(C=O)CC1`, the Potency entry is “inactive”.

In the case of `CNC(=O)Oc1c(C(C)(C)C)cc(C)cc1C(C)(C)C`, the Potency result was “inactive”.

Consider `CCC1(c2ccccc2)C(=O)NC(=O)NC1=O`, for which the Potency entry is “inactive”.

In the case of `OCCBr`, the Potency result was “inactive”.

Turning to `BrCCCCCCBr`, the Potency entry was “inactive”.

Turning to `CCCCCCBr`, the Potency result is “inactive”.

As to `Fc1cc(Br)ccc1CBr`, the Potency entry was “inactive”.

For the molecule `Cc1cnc[nH]1`, the Potency result is “inactive”.

With `NC(=O)O`, the Potency entry is “inactive”.

In the case of `CCOP(=S)(OCC)SCSc1ccc(Cl)cc1`, the Potency entry was “inactive”.

As to `CC1CCC(=O)O1` (centres undefined), the Potency entry is “inactive”.

As for `ClC(Cl)Br`, the Potency result is “inactive”.

As to `[O]=[Cd]`, the Potency entry is “inactive”.

With `Clc1cccc(N2CCNCC2)c1`, the Potency entry was “inactive”.

As to `c1cc2c(c(N3CCNCC3)c1)OCCO2`, the Potency entry is “inactive”.

As to `CC(=O)CC(c1ccc(Cl)cc1)c1c(O)c2ccccc2oc1=O` (centres undefined), the Potency entry was “inactive”.

Another assay is described as follows: qHTS RealTime-Glo MT Cell Viability Assay in HepG2 cells - 16 hour (AID 1224885). Note: nearly all actives have a fitted effect of over 50% in size. Particulars: RealTime-Glo luminescence; series mostly up to 76.8 µM. The method, boiled down:
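Real-time, nonlytic viability: 600 HepG2 cells/well mixed with NanoLuc enzyme plus prosubstrate; 5 h settle, compound (DMSO) added by pintool; luminescence monitored over 40 h at 37 C.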
(Quantitative high-throughput screening tests each substance at several concentrations.)
Turning to `CNC(=O)Oc1ccccc1C1OCCO1`, the Potency entry is “inactive”.

As to `N#CC(Cl)(Cl)Cl`, the Potency entry is “inactive”.

As to `Nc1cc2c3c(c1)C(c1ccccc1)=N[C@@H](NC(=O)c1cccnc1)C(=O)N3CC2`, the Potency entry is “inactive”.

Turning to `C#CCN1C(=O)COc2cc(F)c(N3C(=O)C4=C(CCCC4)C3=O)cc21`, the Potency result is “inactive”.

Regarding `CCCCOC(=O)[C@@H](C)Oc1ccc(Oc2ccc(C#N)cc2F)cc1`, the Potency entry is “inactive”.

Take `CCOC(=O)C1(c2ccccc2)CCN(CCc2ccc(N)cc2)CC1`: the Potency result is “inactive”.

Turning to `ClCC(Cl)(Cl)Cl`, the Potency result is “inactive”.

As for `CC(Oc1ccc(Oc2ncc(C(F)(F)F)cc2Cl)cc1)C(=O)O` (centres undefined), the Potency entry was “inactive”.

With `Cc1ncsc1CCCl`, the Potency entry was “inactive”.

`CCN(Cc1ccc(Cl)nc1)/C(=C/[N+](=O)[O-])NC`: the Potency entry is “inactive”.

On to `C[C@]12CC[C@H]3[C@@H](CC=C4C[C@@H](O)CC[C@@]43C)[C@@H]1CC[C@@H]2O`, for which the Potency result is “inactive”.

Regarding `NC1=NC(=O)C(c2ccccc2)O1` (centres undefined), the Potency result was “inactive”.

`Cc1cccc(C#N)c1`: the Potency result is “inactive”.

As to `Clc1ccccc1N1CCNCC1`, the Potency result is “inactive”.

In the case of `COP(=S)(OC)Oc1c(Cl)cc(C)cc1Cl`, the Potency entry is “inactive”.

For the molecule `CN1CCC(N(Cc2ccccc2)c2ccccc2)CC1`, the Potency entry was “inactive”.

Consider `CC(C)CC#N`, for which the Potency entry is “inactive”.

On to `CN1C[C@@H](NS(=O)(=O)N(C)C)C[C@@H]2c3cccc4c3c(cn4C)C[C@H]21`, for which the Potency entry was “inactive”.

As for `CCN(CC)C(C)C(=O)c1ccccc1` (centres undefined), the Potency result was “inactive”.

Take `CNC(=O)Oc1cccc(C(C)C)c1`: the Potency result was “inactive”.

Regarding `CC(=O)CCc1ccc2c(c1)OCO2`, the Potency entry was “inactive”.

For the molecule `O=NN1CCN(N=O)CC1`, the Potency entry was “inactive”.

Regarding `C=C(C)[C@@H]1CC=C(C=O)CC1`, the Potency entry is “inactive”.

Regarding `CNC(=O)Oc1c(C(C)(C)C)cc(C)cc1C(C)(C)C`, the Potency result is “inactive”.

On to `CCC1(c2ccccc2)C(=O)NC(=O)NC1=O`, for which the Potency entry is “inactive”.

Regarding `OCCBr`, the Potency result was “inactive”.

Consider `BrCCCCCCBr`, for which the Potency result was “inactive”.

Turning to `CCCCCCBr`, the Potency result is “inactive”.

`Fc1cc(Br)ccc1CBr`: the Potency result is “inactive”.

In the case of `Cc1cnc[nH]1`, the Potency result was “inactive”.

In the case of `NC(=O)O`, the Potency entry is “inactive”.

Turning to `CCOP(=S)(OCC)SCSc1ccc(Cl)cc1`, the Potency entry is “inactive”.

`CC1CCC(=O)O1` (centres undefined): the Potency entry is “inactive”.

`ClC(Cl)Br`: the Potency result was “inactive”.

Take `[O]=[Cd]`: the Potency entry was “inactive”.

In the case of `Clc1cccc(N2CCNCC2)c1`, the Potency entry was “inactive”.

Turning to `c1cc2c(c(N3CCNCC3)c1)OCCO2`, the Potency result is “inactive”.

As to `CC(=O)CC(c1ccc(Cl)cc1)c1c(O)c2ccccc2oc1=O` (centres undefined), the Potency result is “inactive”.

A short description of a further assay: qHTS RealTime-Glo MT Cell Viability Assay in HEK293 cells - 24 hour (AID 1224886). Note: nearly all actives have a fitted effect of over 50% in size. Note: potency is the fitted concentration of half-maximal effect. Particulars: RealTime-Glo luminescence; series mostly up to 76.8 µM. The method, boiled down:
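Cells + reagent dispensed (600 cells/well, HEK293) → 5 h at 37 C/5% CO2 → 23 nL compound in DMSO pinned → 40 h at 37 C → luminescence read at 0, 8, 16, 24, 32, 40 h.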
`CNC(=O)Oc1ccccc1C1OCCO1`: the Potency result is “inactive”.

Turning to `N#CC(Cl)(Cl)Cl`, the Potency result is “inactive”.

Regarding `Nc1cc2c3c(c1)C(c1ccccc1)=N[C@@H](NC(=O)c1cccnc1)C(=O)N3CC2`, the Potency result was “inactive”.

Turning to `C#CCN1C(=O)COc2cc(F)c(N3C(=O)C4=C(CCCC4)C3=O)cc21`, the Potency result is “inactive”.

On to `CCCCOC(=O)[C@@H](C)Oc1ccc(Oc2ccc(C#N)cc2F)cc1`, for which the Potency was 19.4 µM (active).

As to `CCOC(=O)C1(c2ccccc2)CCN(CCc2ccc(N)cc2)CC1`, the Potency entry is “inactive”.

Take `ClCC(Cl)(Cl)Cl`: the Potency entry is “inactive”.

For the molecule `CC(Oc1ccc(Oc2ncc(C(F)(F)F)cc2Cl)cc1)C(=O)O` (centres undefined), the Potency result is “inactive”.

On to `Cc1ncsc1CCCl`, for which the Potency result was “inactive”.

Regarding `CCN(Cc1ccc(Cl)nc1)/C(=C/[N+](=O)[O-])NC`, the Potency entry was “inactive”.

As for `C[C@]12CC[C@H]3[C@@H](CC=C4C[C@@H](O)CC[C@@]43C)[C@@H]1CC[C@@H]2O`, the Potency entry is “inactive”.

For the molecule `NC1=NC(=O)C(c2ccccc2)O1` (centres undefined), the Potency result is “inactive”.

For the molecule `Cc1cccc(C#N)c1`, the Potency result was “inactive”.

Take `Clc1ccccc1N1CCNCC1`: the Potency result was “inactive”.

Regarding `COP(=S)(OC)Oc1c(Cl)cc(C)cc1Cl`, the Potency entry is “inactive”.

For `CN1CCC(N(Cc2ccccc2)c2ccccc2)CC1`, the Potency result was “inactive”.

As to `CC(C)CC#N`, the Potency entry was “inactive”.

In the case of `CN1C[C@@H](NS(=O)(=O)N(C)C)C[C@@H]2c3cccc4c3c(cn4C)C[C@H]21`, the Potency result is “inactive”.

Take `CCN(CC)C(C)C(=O)c1ccccc1` (centres undefined): the Potency entry is “inactive”.

As to `CNC(=O)Oc1cccc(C(C)C)c1`, the Potency result is “inactive”.

For `CC(=O)CCc1ccc2c(c1)OCO2`, the Potency result is “inactive”.

Regarding `O=NN1CCN(N=O)CC1`, the Potency result is “inactive”.

For the molecule `C=C(C)[C@@H]1CC=C(C=O)CC1`, the Potency result is “inactive”.

For `CNC(=O)Oc1c(C(C)(C)C)cc(C)cc1C(C)(C)C`, the Potency result is “inactive”.

On to `CCC1(c2ccccc2)C(=O)NC(=O)NC1=O`, for which the Potency result was “inactive”.

Take `OCCBr`: the Potency result was “inactive”.

As for `BrCCCCCCBr`, the Potency result is “inactive”.

On to `CCCCCCBr`, for which the Potency entry is “inactive”.

`Fc1cc(Br)ccc1CBr`: the Potency entry was “inactive”.

In the case of `Cc1cnc[nH]1`, the Potency entry was “inactive”.

Turning to `NC(=O)O`, the Potency entry is “inactive”.

As for `CCOP(=S)(OCC)SCSc1ccc(Cl)cc1`, the Potency entry is “inactive”.

On to `CC1CCC(=O)O1` (centres undefined), for which the Potency result was “inactive”.

For `ClC(Cl)Br`, the Potency result was “inactive”.

For the molecule `[O]=[Cd]`, the Potency result is “inactive”.

Regarding `Clc1cccc(N2CCNCC2)c1`, the Potency entry is “inactive”.

Regarding `c1cc2c(c(N3CCNCC3)c1)OCCO2`, the Potency entry was “inactive”.

Consider `CC(=O)CC(c1ccc(Cl)cc1)c1c(O)c2ccccc2oc1=O` (centres undefined), for which the Potency entry was “inactive”.
